# D1 PAM – human D1 dopamine receptor positive modulation | potentiation, % at 10 µM | 0.036% of 360,000 active | HEK293 TREx D1 cells, calcium flux, dopamine EC20 potentiation | AID 504651 | P21728; in the data active means potentiation above about 30%; further: 0% is about no effect
# TRHR agonist – activates the human TRH receptor | P34981 | TRHR cells, calcium flux fluo-8, FDSS agonist mode | activation, % at 2 µM | 0.18% of 360,000 active | AID 493084; further: 0% is about no effect
# Target sequence (P34981 whole entry, looked up): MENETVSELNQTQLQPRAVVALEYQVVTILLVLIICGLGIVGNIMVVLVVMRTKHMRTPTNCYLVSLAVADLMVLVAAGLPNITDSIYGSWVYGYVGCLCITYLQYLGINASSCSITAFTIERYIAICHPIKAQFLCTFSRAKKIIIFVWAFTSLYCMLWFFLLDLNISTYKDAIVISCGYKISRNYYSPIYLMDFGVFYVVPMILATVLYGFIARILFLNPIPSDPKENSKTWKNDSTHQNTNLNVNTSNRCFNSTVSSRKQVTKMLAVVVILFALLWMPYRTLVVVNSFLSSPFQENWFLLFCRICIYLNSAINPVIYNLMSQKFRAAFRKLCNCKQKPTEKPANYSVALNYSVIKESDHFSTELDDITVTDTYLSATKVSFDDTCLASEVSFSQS
#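 TRHR-expressing cells loaded with fluo-8 calcium dye; 23 nL library compound pin-transferred, kinetic FDSS fluorescence (Ex 480/Em 530) recorded about 180 s for agonist-induced calcium release, before a 10 nM TRH EC20 addition for potentiator mode.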
# TRHR enhancer – TRH receptor (human) allosteric enhancement; P34981; TRHR cells, fluo-8 calcium fluorescence, EC20 TRH enhancement; enhancement, % at 2 µM; 0.66% of 360,000 active; AID 493056; in the data active means enhancement above about 30%; further: 0% is about no effect
#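 Enhancer read-out: after compound pinning and an initial kinetic agonist-mode read, an EC20 of TRH (10 nM final) was injected and fluo-8 calcium signal (Ex 480/Em 530) followed at 1 s/cycle for 100 cycles in TRHR-expressing cells.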
# D1 antagonist – human D1 dopamine receptor antagonism; P21728; HEK293 TREx D1 cells, calcium flux, dopamine EC80; stronger effect = lower value; activity change, negative = inhibition, % at 10 µM; 3.2% of 360,000 active; AID 504652; in the data active means activity change below about -30%; further: on the % scale 0 is the no-effect control and ±100 the full control effect
#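 HEK293 T-REx cells expressing inducible, force-coupled D1 receptor; no-wash Ca dye, 30–90 min RT. Cmpd → 180 s read at 1 Hz → EC80 DA → 180 s read.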
# D1 agonist – human D1 receptor agonism. AID 504660. activation, % at 2 µM. HEK293 T-REx D1 cells, calcium flux, agonist mode. 1% of 360,000 active. P21728; further: 0% is about no effect
#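 Inducible HEK293 T-REx D1 cells, force-coupled to calcium signalling, were plated at 4000 cells/well with tetracycline and held overnight at 30 C. After no-wash calcium dye loading, compound-evoked calcium rise over 180 s flagged agonists.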
# Numbers without * were called inactive. Sampled rows, rich in hits. Any-hit rate of the full collection: about 4.6%. Unless noted, no stated cut-off is given here; in the data, active means activation above about 30%; inactive means the rest.
SMILES,D1 PAM,TRHR agonist,TRHR enhancer,D1 antagonist,D1 agonist
Cc1ccc2c(c1)N(C(=O)CCC(=O)NCCCN1CCOCC1)CC(C)O2 (configuration not stated),-12.8,0.0,0.5,1.2,0.8
COc1ccc(CCNC(=O)CSc2nnc(-c3ccc(C)cc3)c(-c3ccc(C)cc3)n2)cc1OC,-0.2,-0.2,-9.3,-4.5,-2.3
CC1(C)SCC(C(=O)O)NC1=O (configuration not stated),4.6,-0.1,-5.0,-33.5*,2.1
Cc1ccc(S(=O)(=O)NCC(=O)OC(C(=O)c2ccccc2)c2ccccc2)cc1 (configuration not stated),5.8,0.6,-4.9,5.6,2.4
Cc1ccc(NC(=O)CSc2cc(=O)n(C)c3ccc(Cl)cc23)c(Br)c1,-2.1,0.2,-4.2,-1.3,0.5
COC(=O)c1ccc(C(=O)NN)cc1,-3.0,0.3,14.4,-6.2,1.3
Cc1nnc(SCC(=O)N2CCN(S(=O)(=O)c3ccccc3)CC2)s1,-3.8,-0.1,-0.8,-39.3*,1.1
CC(C)c1ccccc1NC(=O)CNCCc1ccc(C(F)(F)F)cc1,-1.9,0.9,-1.6,-1.0,35.6*
CCN1CCN(CCCNC(=O)c2ccc(/C=C3/Oc4ccccc4N(Cc4cccc(C)c4)C3=O)cc2)CC1,-1.6,-0.7,-11.8,-37.5*,39.4*
COc1ccc(CNCCC(c2ccc3c(c2)OCO3)c2ccccc2OC)cc1 (configuration not stated),-3.4,2.0,3.8,8.6,79.5*
O=C(C1=C[C@@H](c2ccc(Br)cc2)C[C@@H](OCc2ccc(CO)cc2)O1)N1CCOCC1,-0.2,0.7,0.9,-2.6,1.7
Cc1[nH]c(C(=O)N/N=C/c2ccc(C(=O)O)cc2)c(C)c1C(=O)N/N=C/c1ccc(C(=O)O)cc1,-3.0,-0.6,4.4,-10.0,0.8
Cc1ccc2c(=O)cc(C(=O)Nc3ccc(S(=O)(=O)N(C)Cc4ccccc4)cc3)oc2c1C,-2.5,-1.2,4.0,-17.9,3.1
COc1ccc(CNCc2ccc3ccccc3c2)c(OC)c1,-3.5,0.7,10.0,-20.4,33.9*
CCOc1cc(CNCCSc2nnnn2-c2ccccc2)ccc1OC,-0.8,1.1,-1.8,-10.6,30.0*
COc1ccc(S(=O)(=O)c2nnn(-c3ccc(C)c(Cl)c3)c2C)cc1,-4.5,3.1,-1.9,-20.8,30.7*
CC1C(=O)N2CCCc3cc(S(=O)(=O)Nc4ccc(Br)cc4F)cc1c32 (configuration not stated),-1.6,-0.2,0.1,-30.2*,-0.5
C=CCSC(=S)Nc1c(C)n(C)n(-c2ccccc2)c1=O,1.9,0.7,5.0,-1.1,3.2
CCOc1ccc(S(=O)(=O)N2CCCCC2)c(C)c1C,3.0,-0.4,-3.2,7.2,4.2
Cc1ccccc1NC(=O)Nc1nnc(Cc2ccc([N+](=O)[O-])cc2)s1,-3.2,0.6,39.8*,20.7,5.0
Cc1ccc(S(=O)(=O)NCCCC(=O)O)cc1,2.0,0.4,19.2,-32.0*,0.1
c1csc(-c2ccc3ccccc3n2)c1,0.9,0.1,1.7,6.0,1.4
CCC(c1nnnn1C(C)(C)CC)N(CCN1CCOCC1)Cc1cc2cc(C)ccc2[nH]c1=O (configuration not stated),9.9,0.3,9.7,-1.6,1.0
CCC(=O)N1CCc2cc(Br)cc(S(=O)(=O)CCC(=O)NCc3ccc(C)cc3)c21,0.2,-0.2,9.7,1.2,2.7
CCN(CC)S(=O)(=O)c1ccc2c(c1)N(CC(=O)Nc1cccc(C#N)c1)C(=O)CO2,-3.5,-0.6,-1.8,-2.0,0.7
SMILES,D1 PAM,TRHR agonist,TRHR enhancer,D1 antagonist,D1 agonist
CCOc1ccc(CNC(=O)c2ccc3c(c2)c(C)c(C)n3Cc2ccc(Cl)cc2)cc1,-4.5,0.6,3.5,5.2,5.8
COc1ccc(N(Cc2cccs2)C(=O)c2ccc(C(C)(C)C)cc2)cc1,-0.8,1.6,-0.5,2.2,14.2
CN(C(=O)c1ccc(OC2CCN(S(=O)(=O)N(C)C)CC2)cc1)C1CCCCC1,-7.2,0.7,-10.7,-0.6,3.9
COc1ccc(C(=O)N(Cc2cc(OC)c(OC)c(OC)c2)C2CCS(=O)(=O)C2)cc1Cl (configuration not stated),2.8,-0.8,3.6,-9.6,1.4
Cc1ccc(-n2c(C)cc(/C=N/NC(=O)Cn3c4ccccc4c(=O)c4ccccc43)c2C)cc1,5.5,-0.6,32.6*,7.3,1.1
Cc1ccc(NC(=O)Nc2nnc(N(C)Cc3ccccc3)s2)c(C)c1,-0.1,-0.1,-3.3,-40.7*,4.1
COc1ccc(NC(=O)c2cc3c(s2)-c2c(C)cccc2OC3)cc1Cl,-4.3,0.6,49.7*,-10.7,1.0
COc1ccc(CCn2c(=N)c(C(=O)NC3CCCC3)cc3c(=O)n4ccccc4nc32)cc1,-3.3,-0.6,5.1,-31.7*,-0.5
CCOC(=O)c1c(C)[nH]c(CCC(=O)Nc2cc(Cl)ccc2OC)c1C,-4.0,0.2,-3.2,-6.6,-0.3
CCC(C(=O)N1CCN(c2cc(Cl)ccc2C)CC1)n1nc(C)c2sc3ccccc3c2c1=O (configuration not stated),3.4,-0.5,19.7,5.0,-1.5
O=C(Nc1ccc(Nc2ccccc2)cc1)c1c(F)c(F)c(F)c(F)c1F,-12.0,1.6,-17.7,-30.6*,8.5
Cc1ccc2c(c1)cc1c(=O)n(CC(=O)NC(C)CCc3ccccc3)nc(C)n12 (configuration not stated),-3.5,-0.1,-2.1,4.3,-0.1
O=C(COC(=O)C1CC1)c1c[nH]c2ccccc12,0.9,-0.3,-0.3,-10.5,-4.0
C=CCn1c(Oc2ccc(C=O)cc2OCC)nc2c1c(=O)n(C)c(=O)n2C,-13.1,-0.2,1.5,-61.3*,0.8
O=C(NCc1cccc(F)c1)c1ccccc1NC(=O)c1nsc2ccccc12,0.8,0.4,1.5,6.2,3.9
O=C(CN1C(=O)c2cccnc2C1=O)c1ccccc1,-7.5,-0.3,6.6,-30.6*,-1.3
C/C(=N\NC(=O)Cc1ccc(Cl)cc1)c1ccc(F)cc1,-0.1,0.2,-2.4,-17.2,5.2
Cc1cc2c(s1)c1cnn(Cc3ccc4ccccc4c3)c(=O)c1n2C,-4.7,0.1,3.6,-1.6,3.9
CCc1ccc(-c2nc(CN3CCC(C(=O)NCCc4ccc(OC)c(OC)c4)CC3)c(C)o2)cc1,-6.2,0.5,-3.2,-24.6,30.2*
O=C(NCCCN1CCCC1=O)c1cccc(S(=O)(=O)N2CCN(c3ccccc3)CC2)c1,-4.3,-0.3,13.8,-44.1*,1.3
Cc1ccc(C)c(N2CCN(CCCNC(=O)C3COc4ccccc4C3)CC2)c1 (configuration not stated),-0.1,1.3,-5.8,-26.1,63.3*
CCOC(=O)N[C@H](Cc1c[nH]c2ccccc12)C(=O)Nc1cccc(Cl)c1,-3.2,-0.9,1.9,-40.7*,8.3
Cc1ccc(C(NC(=O)N2CCOCC2)C(Cl)Cl)cc1F (configuration not stated),0.4,-0.6,1.3,-8.0,0.8
